According to PubChem BioAssay (NCATS):
Results filed as inconclusive are left out. The source made the active and inactive calls. The call rests on the fitted dose curve; in most records, active means well fitted curve in the direction sought with a large enough effect; inconclusive means small, poorly fitted or top-dose-only effect, or another doubt; inactive means no such curve, though single readings can be large; an effect the other way counts as inactive or inconclusive.

Key:
[1] = MultiTox-Fluor Cytotoxicity Assay - LYMP1-003 - Live Cells (AID 962);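 further: cells exposed to compound for 16 hours at 37 °C; cytotoxic hits lower the live-cell protease signal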
Procedure, shortened: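 Acute cytotoxicity is scored as a drop in live-cell protease activity in human lymphoblastoid LYMP1-003 cells after 16 hr compound exposure at 37 C. AC50 values come from Hill-equation modelling of concentration-response data.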

[2] = Cell Viability - LYMP1-003 - Assay at 24 hr (AID 963)
Procedure, shortened: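 Cytotoxicity is scored as a concentration-dependent fall in ATP-linked luciferase signal in human lymphoblastoid LYMP1-003 cells treated 24 hr at 37 C in complete culture medium.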

[3] = Cell Viability - LYMP1-003 - Assay at 40 hr (AID 964); further: series mostly up to about 92 µM; nearly all actives have a fitted effect of over 60% in size
Procedure, shortened: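 Luminescent ATP signal (CellTiter-Glo) served as the viability read-out after 40 hr compound treatment of human lymphoblastoid LYMP1-003 cells at 37 C. Decreases in ATP were fitted with the Hill equation to give AC50.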

[4] = Cell Viability - LYMP2-003 (AID 965);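 further: cells exposed to compounds for 24 h before reading; nearly all actives have a fitted effect of over 50% in size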
Procedure, shortened: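 CellTiter-Glo luminescence quantified ATP loss after 24 h compound treatment of LYMP2-003 lymphoblastoid cells at 37 C. Titration series were fitted with the standard Hill equation to give AC50.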

[5] = Cell Viability - LYMP2-005 (AID 967); further: series mostly up to about 92 µM
Procedure, shortened: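 LYMP2-005 human lymphoblastoid cells (2500/well) were treated with compounds for 24 h at 37 C. Intracellular ATP was then measured by CellTiter-Glo luminescence after 30 min at room temperature. AC50 values came from Hill-equation fits of qHTS concentration-response data.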

[6] = Cell Viability - LYMP2-009 (AID 968); further: series mostly up to about 92 µM; nearly all actives have a fitted effect of over 55% in size
[7] = Cell Viability - LYMP2-011 (AID 969); further: nearly all actives have a fitted effect of over 60% in size
Procedure, shortened: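 In this qHTS cytotoxicity format, compounds are tested across concentrations on human lymphoblastoid cells in complete medium for 24 hours at 37 C. Viability is taken as cellular ATP measured by luciferase luminescence.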

[8] = Cell Viability - LYMP2-013 (AID 970); further: series mostly up to about 92 µM; nearly all actives have a fitted effect of over 55% in size
Procedure, shortened: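 Cytotoxicity is scored as a concentration-dependent drop in intracellular ATP in human lymphoblastoid cells after 24 hr compound exposure at 37 C. ATP is quantified by luciferase luminescence, and AC50 values come from Hill-equation modeling.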

[9] = Cell Viability - LYMP2-015 (AID 971); further: nearly all actives have a fitted effect of over 55% in size
Procedure, shortened: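 Cells are seeded at 2500 per well and incubated 5 hr at 37 C. Compounds are added across a concentration series for 24 hr at 37 C. CellTiter-Glo is added, and luminescence is read after 30 min at room temperature.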

[10] = Cell Viability - LYMP2-017 (AID 972); further: series mostly up to about 92 µM; nearly all actives have a fitted effect of over 55% in size
Procedure, shortened: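 Cytotoxicity is scored as a concentration-dependent drop in cellular ATP in a human lymphoblastoid line after 24 hr treatment at 37 C. Values are AC50s from Hill-equation modelling.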

[11] = Cell Viability - LYMP2-021 (AID 974)
Procedure, shortened: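 Loss of cellular ATP, measured with a luciferase-based CellTiter-Glo readout, serves as the toxicity signal in human lymphoblastoid cells treated for 24 hours at 37 C. Potency is reported as AC50 from a standard Hill model.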

[12] = Cell Viability - LYMP2-023 (AID 975)
Procedure, shortened: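 Steps: seed 2500 human lymphoblastoid cells per well, incubate 5 hr at 37 C, add compound for 24 hr at 37 C, add CellTiter-Glo, hold 30 min at room temperature, read luminescence. AC50 derived by Hill modelling.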

[13] = Cell Viability - LYMP2-025 (AID 976); further: series mostly up to about 92 µM
Procedure, shortened: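 Acute cytotoxicity is scored as a concentration-dependent fall in intracellular ATP, measured by luciferase luminescence, in human lymphoblastoid LYMP2-025 cells exposed to compound for 24 hours at 37 C. AC50 values come from standard Hill fits.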

[14] = Cell Viability - LYMP2-002 (AID 977);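 further: series mostly up to about 92 µM; compound exposure lasted 24 h at 37 °C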
Procedure, shortened: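 Human lymphoblastoid cells (2500/well) in complete medium were preincubated 5 hr at 37 C, then exposed to compounds for 24 hr at 37 C. Intracellular ATP was read by CellTiter-Glo luminescence; AC50 came from Hill-equation concentration-response fits.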

[15] = Cell Viability - LYMP2-006 (AID 978); further: series mostly up to about 92 µM; nearly all actives have a fitted effect of over 60% in size
Procedure, shortened: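 Potency values are Hill-fit AC50s for decreases in intracellular ATP (CellTiter-Glo luminescence). LYMP2-006 lymphoblastoid cells, 2500 per well, were exposed to compound in complete culture medium for 24 hr at 37 C.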

[16] = Cell Viability - LYMP2-007 (AID 979);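 further: cells exposed to compound for 24 h before reading; nearly all actives have a fitted effect of over 60% in size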
Procedure, shortened: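 Cells are seeded at 2500 per well and rested 5 hr. Compounds are then added over a concentration series for 24 hr at 37 C. CellTiter-Glo is added for 30 min at room temperature before luminescence reading.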

[17] = Cell Viability - LYMP2-008 (AID 980); further: nearly all actives have a fitted effect of over 60% in size
Procedure, shortened: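 Cells seeded at 2500/well and rested 5 hr at 37 C; compounds added over a concentration range and incubated 24 hr at 37 C; CellTiter-Glo added, 30 min at room temperature; luminescence read and AC50 fitted with Hill model.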

[18] = Cell Viability - LYMP2-010 (AID 981); further: nearly all actives have a fitted effect of over 55% in size
Procedure, shortened: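 Steps: seed 2500 LYMP2-010 cells per well; incubate 5 hr at 37 C; add compound; incubate 24 hr at 37 C; add CellTiter-Glo, wait 30 min at room temperature; read luminescence. Concentration-response fitted to Hill equation for AC50.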

[19] = Cell Viability - LYMP2-014 (AID 983); further: series mostly up to about 92 µM; nearly all actives have a fitted effect of over 50% in size
Procedure, shortened: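 Cells are plated at 2500/well and left 5 hr at 37 C. Compounds are added across a concentration range and incubated 24 hr at 37 C in complete medium. CellTiter-Glo is added, and luminescence is read after 30 min at room temperature.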

[20] = Cell Viability - LYMP2-020 (AID 986)
Procedure, shortened: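 Seed 2500 cells per well and incubate 5 hr at 37 C. Add compounds at a concentration series and incubate 24 hr at 37 C. Add CellTiter-Glo, wait 30 min at RT, read luminescence, and fit a Hill curve for AC50.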

Measured: Potency

COc1ccc(/C=C/c2cc(OC)cc(=O)o2)cc1
inactive: all assays above

COc1cc(/C=C/c2ccccc2)oc(=O)c1
inactive: all assays above

CC1=C2[C@H](/C=C(\C)C(=O)O)CC[C@@H](C)[C@H]2CC1
inactive: all assays above

O=C(O)c1ccccc1
inactive: all assays above

C=C(C)C1CC=C(C)C(O)C1 (stereo not given)
inactive: all assays above

CCCCCCCCCCCCCC(=O)O
inactive: all assays above

C=CCc1ccc(OC)c(OC)c1
inactive: all assays above

CCCCCCCCCCCC(=O)O
inactive: all assays above
